This is one part of the list. Unmarked numbers belong to inactive results.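 Rule for the calls: active = mean activation above a set limit carried over from the earlier primary screen (cut at about 22% in these data); inactive = the rest.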

Sequence of Caspase-3 (Homo sapiens) (P42574 whole entry D9A/D28A/D175A): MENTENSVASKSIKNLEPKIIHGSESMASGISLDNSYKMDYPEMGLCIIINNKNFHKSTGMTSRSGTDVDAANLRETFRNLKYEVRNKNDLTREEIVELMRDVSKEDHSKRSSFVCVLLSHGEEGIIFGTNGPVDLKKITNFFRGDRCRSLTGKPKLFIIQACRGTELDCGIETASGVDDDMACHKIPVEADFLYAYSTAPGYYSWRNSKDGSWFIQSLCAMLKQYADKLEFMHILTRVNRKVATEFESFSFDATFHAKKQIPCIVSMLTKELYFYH

This assay has as its target Caspase-3 (Homo sapiens) (UniProt P42574). Description: procaspase-3 activation, retest of hits – biochemical, absorbance, PC-3 D3A mutant, triplicate, confirmation (AID 488954). The note with it: recombinant PC-3 D3A, Ac-DEVD-pNA absorbance 405 nm; at 8.5 µM; stronger effect = higher value; 100% is higher-enzyme control.
In the case of `COc1ccc2nc(Nc3nc4ccc(NC(C)=O)cc4s3)sc2c1`, the activation was -1.02%.
Next, `CN1CCN(CCCNC(=O)c2ccc(/C=C3\Oc4ccccc4N(Cc4ccc(Cl)cc4)C3=O)cc2)CC1`: -14.8%; `CCOc1ccc2nc(NCCNS(=O)(=O)c3ccccc3)c(C#N)cc2c1`: -14.1%; `COC(=O)Cc1cc(=O)oc2c(C)c(O)ccc12`: -12.9%.
The result for `O=C(CCNS(=O)(=O)c1ccccc1C(F)(F)F)NCc1ccc2c(c1)OCO2` reads 5.75%; that for `COc1ccc(-c2sc3ccc(OC)cc3c2C#Cc2ccccn2)cc1`, 14.4%.
As for `COC(=O)c1cnc(Nc2cc(C)ccc2OC)c2ccccc12`, the activation was -14.1%.
The result for `COc1ccc(CCNC(=O)COC(=O)c2ccc[nH]c2=O)cc1` reads 5.06%.
The result for `Oc1ccccc1C1=NN(c2ccccc2)C(c2ccccc2)C1` (stereo unspecified) reads -13.4%.
The result for `COc1ccccc1NS(=O)(=O)c1ccc(C(=O)N2CCN(c3ccccc3O)CC2)cc1` reads 5.8%.
On to `Cc1nn(C)cc1CNC(=O)Nc1ccc(Cl)cc1`, for which the activation is 3.2%.

These data come from PubChem BioAssay AID488954 (The Scripps Research Institute Molecular Screening Center, 2010).
